Measured values as given in PubChem BioAssay AID1159580 (chemical genetic matrix, 2015).
Hit rate of the full screen: of about 5,500 compounds, about 2,000 (36%) were called active. Another 18% or so got no clear call; they are omitted. Cut-off read from the data, not from the text of the source: active = normalized growth mostly below about 0.91 (no sharp cut-off); inconclusive = no clear call, values can overlap the other calls; inactive = mostly above about 0.92. The list shows a part of the results.

Test: chemical genetic growth profiling, strain panel (AID 1159580);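 note: tested at 20 µM; growth read once vehicle control cultures reached saturation at 30 °C; 1 = growth at the plate median or of vehicle wells; lower values mean less growth of the strain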
Details: growth OD

Measured: normalized growth

NC(N)=NOCC[C@H](N)C(=O)O
inactive: S. cerevisiae deletion strains, locus YJR043C, strain POL32, hits give low values 1 | S. cerevisiae deletion strains, locus YJR075W, strain HOC1, hits give low values 0.983 | S. cerevisiae deletion strains, locus YKL009W, strain mrt4, hits give low values 0.971 | S. cerevisiae deletion strains, locus YKL068W, hits give low values 0.978 | S. cerevisiae deletion strains, locus YKL085W, strain MDH1 (second series), hits give low values 0.969 | S. cerevisiae deletion strains, locus YKL085W, strain MDH1, hits give low values 0.969 | S. cerevisiae deletion strains, locus YKL160W, strain elf1, hits give low values 1.01 | S. cerevisiae deletion strains, locus YKL190W, strain CNB1, hits give low values 0.995 | S. cerevisiae deletion strains, locus YKR001C, strain vps1, hits give low values 1 | S. cerevisiae deletion strains, locus YKR026C, strain gcn3, hits give low values 1.01 | S. cerevisiae deletion strains, locus YKR091W, strain srl3, hits give low values 1.01 | S. cerevisiae deletion strains, locus YLL001W, strain dnm1, hits give low values 1.01 | S. cerevisiae deletion strains, locus YLL026W, hits give low values 1.01 | S. cerevisiae deletion strains, locus YLL041C, strain sdh2, hits give low values 1.01 | S. cerevisiae deletion strains, locus YLR027C, strain aat2, hits give low values 1.01 | S. cerevisiae deletion strains, locus YLR039C, strain RIC1, hits give low values 0.933 | S. cerevisiae deletion strains, locus YLR058C, strain SHM2, hits give low values 0.984 | S. cerevisiae deletion strains, locus YLR102C, strain apc9, hits give low values 0.988 | S. cerevisiae deletion strains, locus YLR221C, strain rsa3, hits give low values 1.02 | S. cerevisiae deletion strains, locus YLR258W, strain gsy2, hits give low values 1.01 | S. cerevisiae deletion strains, locus YLR262C, strain YPT6 (second series), hits give low values 1.02 | S. cerevisiae deletion strains, locus YLR262C, strain YPT6, hits give low values 0.954 | S. cerevisiae deletion strains, locus YLR268W, strain sec22, hits give low values 1.03 | S. cerevisiae deletion strains, locus YLR320W, strain mms22, hits give low values 1.02 | S. cerevisiae deletion strains, locus YLR330W, strain CHS5, hits give low values 0.977 | S. cerevisiae deletion strains, locus YLR342W, strain FKS1 (second series), hits give low values 1.01 | S. cerevisiae deletion strains, locus YLR342W, strain FKS1, hits give low values 0.992 | S. cerevisiae deletion strains, locus YLR357W, strain rsc2, hits give low values 1.03 | S. cerevisiae deletion strains, locus YLR370C, strain arc18, hits give low values 1.02 | S. cerevisiae deletion strains, locus YLR371W, strain rom2, hits give low values 0.964 | S. cerevisiae deletion strains, locus YLR384C, strain iki3, hits give low values 1.01 | S. cerevisiae deletion strains, locus YLR418C, strain cdc73, hits give low values 1.02 | S. cerevisiae deletion strains, locus YML016C, strain PPZ1, hits give low values 0.992 | S. cerevisiae deletion strains, locus YML032C, strain rad52, hits give low values 0.976 | S. cerevisiae deletion strains, locus YML120C, strain ndi1, hits give low values 1.02 | S. cerevisiae deletion strains, locus YML124C, strain tub3, hits give low values 0.996 | S. cerevisiae deletion strains, locus YMR058W, strain fet3, hits give low values 1 | S. cerevisiae deletion strains, locus YMR078C, strain ctf18, hits give low values 0.998 | S. cerevisiae deletion strains, locus YMR125W, strain sto1, hits give low values 1 | S. cerevisiae deletion strains, locus YMR129W, hits give low values 1.02 | S. cerevisiae deletion strains, locus YMR205C, strain PFK2, hits give low values 1.01 | S. cerevisiae deletion strains, locus YMR223W, strain ubp8, hits give low values 0.976 | S. cerevisiae deletion strains, locus YMR231W, strain pep5, hits give low values 1.02 | S. cerevisiae deletion strains, locus YMR263W, strain SAP30, hits give low values 1.01 | S. cerevisiae deletion strains, locus YMR307W, strain GAS1, hits give low values 1.06 | S. cerevisiae deletion strains, locus YNL067W, strain RPL9B, hits give low values 1.02 | S. cerevisiae deletion strains, locus YNL071W, strain lat1, hits give low values 1.01 | S. cerevisiae deletion strains, locus YNL128W, strain TEP1, hits give low values 0.992 | S. cerevisiae deletion strains, locus YNL153C, strain GIM3, hits give low values 1.03 | S. cerevisiae deletion strains, locus YNL209W, strain ssb2, hits give low values 1 | S. cerevisiae deletion strains, locus YNL233W, strain BNI4, hits give low values 1.03 | S. cerevisiae deletion strains, locus YNL248C, strain rpa49, hits give low values 1.02 | S. cerevisiae deletion strains, locus YNL250W, strain rad50, hits give low values 0.961 | S. cerevisiae deletion strains, locus YNL271C, strain bni1, hits give low values 0.973 | S. cerevisiae deletion strains, locus YNL298W, strain CLA4, hits give low values 0.989 | S. cerevisiae deletion strains, locus YNL307C, strain MCK1, hits give low values 1 | S. cerevisiae deletion strains, locus YNL322C, strain KRE1 (second series), hits give low values 1.01 | S. cerevisiae deletion strains, locus YNL322C, strain KRE1, hits give low values 0.984 | S. cerevisiae deletion strains, locus YNR049C, strain mso1, hits give low values 1.01 | S. cerevisiae deletion strains, locus YNR052C, strain pop2, hits give low values 0.974 | S. cerevisiae deletion strains, locus YOL006C, strain TOP1, hits give low values 1.07 | S. cerevisiae deletion strains, locus YOL012C, strain htz1 1.13 | S. cerevisiae deletion strains, locus YOL147C, strain pex11, hits give low values 0.986 | S. cerevisiae deletion strains, locus YOR001W, strain rrp6, hits give low values 1.03 | S. cerevisiae deletion strains, locus YOR061W, strain CKA2, hits give low values 0.991 | S. cerevisiae deletion strains, locus YOR069W, strain VPS5, hits give low values 0.994 | S. cerevisiae deletion strains, locus YOR070C, strain gyp1, hits give low values 1.02 | S. cerevisiae deletion strains, locus YOR080W, strain dia2, hits give low values 1.02 | S. cerevisiae deletion strains, locus YOR083W, strain WHI5, hits give low values 1 | S. cerevisiae deletion strains, locus YOR106W, strain vam3, hits give low values 1.01 | S. cerevisiae deletion strains, locus YOR136W, strain idh2, hits give low values 0.988 | S. cerevisiae deletion strains, locus YOR144C, strain elg1, hits give low values 0.989 | S. cerevisiae deletion strains, locus YOR184W, strain ser1, hits give low values 0.971 | S. cerevisiae deletion strains, locus YOR265W, strain rbl2, hits give low values 1.01 | S. cerevisiae deletion strains, locus YOR270C, strain vph1, hits give low values 1.04 | S. cerevisiae deletion strains, locus YOR290C, strain snf2, hits give low values 1.02 | S. cerevisiae deletion strains, locus YOR316C, strain cot1, hits give low values 0.992 | S. cerevisiae deletion strains, locus YPL051W, strain arl3, hits give low values 1.01 | S. cerevisiae deletion strains, locus YPL055C, strain LGE1, hits give low values 1.02 | S. cerevisiae deletion strains, locus YPL078C, strain atp4, hits give low values 1.02 | S. cerevisiae deletion strains, locus YPL106C, strain sse1, hits give low values 1.03 | S. cerevisiae deletion strains, locus YPL240C, strain hsp82, hits give low values 1 | S. cerevisiae deletion strains, locus YPL241C, strain CIN2, hits give low values 0.993 | S. cerevisiae deletion strains, locus YPR119W, strain clb2, hits give low values 0.996 | S. cerevisiae deletion strains, locus YPR141C, strain kar3, hits give low values 0.988 | S. cerevisiae deletion strains, locus YPR163C, strain tif3, hits give low values 0.983 | S. cerevisiae deletion strains, locus YPR167C, strain met16, hits give low values 0.985 | S. cerevisiae deletion strains, strain wtn01, hits give low values 0.999 | S. cerevisiae strains, strain wild type, hits give low values 0.992
